Screens deposited in PubChem by Sanford-Burnham Center for Chemical Genomics.
CYP2C19 inh – human CYP2C19 inhibition; CYP2C19 Supersomes, luciferin-H EGE luminescence, 30 min; 96,000 compounds, 21% hits; inhibition, % at 5 µM; AID 778; P33261;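 active = CYP2C19 inhibition above a set limit at 5 µM in the primary screen, cut at about 50% in these data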
Target sequence (P33261 whole entry, looked up): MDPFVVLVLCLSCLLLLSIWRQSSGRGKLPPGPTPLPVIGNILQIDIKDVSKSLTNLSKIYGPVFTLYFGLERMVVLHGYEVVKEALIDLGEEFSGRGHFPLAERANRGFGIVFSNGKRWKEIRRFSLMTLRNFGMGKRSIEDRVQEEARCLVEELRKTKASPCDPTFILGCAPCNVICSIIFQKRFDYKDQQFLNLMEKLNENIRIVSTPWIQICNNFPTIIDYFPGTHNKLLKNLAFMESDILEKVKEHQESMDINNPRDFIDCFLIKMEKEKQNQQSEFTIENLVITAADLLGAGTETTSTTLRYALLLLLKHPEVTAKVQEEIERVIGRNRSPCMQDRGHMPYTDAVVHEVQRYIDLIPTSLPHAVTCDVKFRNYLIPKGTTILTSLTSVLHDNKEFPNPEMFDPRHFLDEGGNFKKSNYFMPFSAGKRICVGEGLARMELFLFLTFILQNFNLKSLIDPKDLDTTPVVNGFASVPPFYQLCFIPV
CYP2C9 inh – human CYP2C9 inhibition | CYP2C9 Supersomes, luciferin-H conversion, luminescence | inhibition, % at 5 µM | 96,000 compounds, 20% hits | AID 777;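 active = blocking of liver enzyme CYP2C9 beyond about 50% at 5 µM, limit read from the data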
CYP2C19 activ – activators of human cytochrome P450 2C19 | activation factor at 5 µM | 96,000 tested, under 10 active | P33261 | AID 1025 | recombinant CYP2C19, luciferin-H EGE luminescence; stronger effect = higher value; 0 = fully inhibited enzyme, 1 = untreated enzyme;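 active = activation factor of at least 2 at 5 µM in the primary screen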
CYP2C9 act – CYP2C9 (human) activation. P11712. recombinant CYP2C9, luciferin-H conversion, luminescence; stronger effect = higher value; factor 1 = untreated enzyme, 0 = blocked. activation factor at 5 µM. 96,000 compounds, 1.4% hits;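 active = activation factor of 2 or more for CYP2C9 at a 5 µM dose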
PTK2B oligo ant – Pyk2 (human) oligomerization antagonism | 99,000 compounds, 0.83% hits | z-score (the deposit names both 25 µM and 10 µM) | Q14289 | Q293 cells, Pyk2 FERM NanoBiT luminescence; stronger effect = lower value;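 active = Z-score of -3 or lower, scaled per plate to the spread of control and sample wells; inactive = z-score above -3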;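 also: negative z-score means lost luminescence so less FERM oligomerization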
A number is an active result; 0 = inactive; - = no result given. The list is not random: actives were taken first. Their share in the collection is about 28%.

SMILES | CYP2C19 inh | CYP2C9 inh | CYP2C19 activ | CYP2C9 act | PTK2B oligo ant
CC(C)(CS(=O)(=O)[O-])NC(=O)CC[N+](C)(C)CCO | 0 | 0 | 0 | 0 | 0
O=C(CCCc1nc(-c2ccccc2)no1)N1CCOCC1 | 0 | 0 | 0 | 0 | 0
COc1ccc2oc(-c3ccc(C)c(NC(=O)c4ccc(N5CCOCC5)c([N+](=O)[O-])c4)c3)nc2c1 | 0 | 0 | 0 | 0 | 0
Cc1ccc(C)c(N2CCN(C(=O)c3ccc(Cn4c(=O)[nH]c5ccccc5c4=O)cc3)CC2)c1 | 70.3 | 74.9 | 0 | 0 | 0
Cc1csc(NC(=O)c2cccc(Cn3nc(C)c(Br)c3C)c2)n1 | 93.4 | 90.0 | 0 | 0 | 0
CC(OC(=O)c1cccs1)C(=O)NCc1cccs1 (stereo not drawn) | 95 | 62 | 0 | 0 | 0
Cc1ccc(Nc2nc(CSc3nnnn3-c3ccccc3)cs2)cc1 | 0 | 0 | 0 | 0 | 0
CC(=O)NCCc1nc2ccccc2n1Cc1ccc(C)cc1 | 69 | 0 | 0 | 0 | -
Cc1oc2c(c1C(=O)NC(Cc1c[nH]c3ccccc13)C(=O)O)CCCC2 (stereo not drawn) | 0 | 80.2 | 0 | 0 | 0
CN(C)CCCN1C(=O)c2oc3ccccc3c(=O)c2C1c1cccs1 (stereo not drawn) | 0 | 0 | 0 | 0 | 0
CC(C)(CO)NC(=O)CCCOc1ccc(Cl)cc1Cl | 55 | 0 | 0 | 0 | 0
CCOC(=O)c1ccc(NC(=O)CCC2COc3ccccc3O2)cc1 (stereo not drawn) | 0 | 69 | 0 | 0 | 0
COc1ccc2[nH]c(=O)c(CN(Cc3ccccc3OC)Cc3nnnn3CC3CCCO3)cc2c1 (stereo not drawn) | 70 | 0 | 0 | 0 | 0
CCOC(=O)C1=C(C)N=C2SC(C)C(=O)N2C1c1cccc(F)c1 (stereo not drawn) | 0 | 0 | 0 | 0 | 0
CCOC(=O)c1cc(-c2ccccc2)sc1NC(=O)c1ccc(OC)cc1 | 0 | 0 | 0 | 0 | -
CCC1(C)Cc2c(sc3nc(NC)n(C)c(=O)c23)CO1 (stereo not drawn) | 56 | 0 | 0 | 0 | 0
COC(=O)c1cc2ccsc2n1Cc1nc(-c2ccc(Cl)cc2)oc1C | 55 | 89 | 0 | 0 | -
COc1cc(NS(=O)(=O)c2ccc(F)cc2)c(C(=O)O)cc1OC | 0 | 56 | 0 | 0 | 0
O=C(Nc1nc(-c2ccccc2)cs1)c1ccc(Br)o1 | 0 | 0 | 0 | 0 | 0
Cc1ccccc1NC(=O)Cn1nnc(-c2ccc(N3CCOCC3)cc2)n1 | 0 | 0 | 0 | 0 | 0
COc1ccc(C(=O)Oc2ccc(C(C)=O)cc2)c(OC)c1 | 59 | 0 | 0 | 0 | 0
CCCCOc1ccc(C(=O)N2CCC(C)CC2)cc1 | 70 | 54 | 0 | 0 | 0
O=C(CN1CCCCC1)N1c2ccccc2CCc2ccccc21 | 0 | 0 | 0 | 0 | 0
CCOC(=O)c1c2ccc(OCC(=O)N/N=C/c3ccc(Cl)cc3)cc2n2ccccc12 | 0 | 0 | 0 | 0 | -
O=C(O)c1c(Cl)c(Cl)c(Cl)c(Cl)c1C(=O)N1CCCC1 | 0 | 0 | 0 | 0 | 0
SMILES | CYP2C19 inh | CYP2C9 inh | CYP2C19 activ | CYP2C9 act | PTK2B oligo ant
CN(Cc1cccs1)C(=O)COc1ccc(-c2nnco2)cc1 | 75 | 0 | 0 | 0 | 0
Cc1oncc1C(=S)Nc1ccccc1 | 0 | 0 | 0 | 0 | 0
COCC(C)OC(=O)/C(C#N)=C\c1coc2ccc(C)cc2c1=O (stereo not drawn) | - | - | - | - | 0
Clc1ccccc1CSc1nnc(-c2cccnc2)n1Cc1ccco1 | 71 | 0 | 0 | 0 | 0
O=C1C(=C2SCCCS2)CC/C1=C\c1ccc(F)cc1 | 51.4 | 0 | 0 | 0 | 0
CCn1cc(C(=O)OCC(=O)N(C)C2CCS(=O)(=O)C2)c(=O)c2ccc(C)nc21 (stereo not drawn) | 0 | 0 | 0 | 0 | 0
C=CCn1c(C)cc(C(=O)CSc2nnc(NC(C)C)s2)c1C | 73 | 0 | 0 | 0 | 0
Cc1ccc2cc(C#N)c(NCCCNC(=O)C3CCCO3)nc2c1 (stereo not drawn) | 0 | 0 | 0 | 0 | 0
CCCCNS(=O)(=O)c1ccc2c(c1)oc(=O)n2CC(=O)OCC | 0 | 72.3 | 0 | 0 | -
O=C(Nc1sc2c(c1C(=O)O)CCC2)c1cccs1 | 84.8 | 69.7 | 0 | 0 | 0
COc1ccc(CCCc2nnc(SCC(=O)Nc3cccc(C)c3)o2)cc1 | 54 | 64 | 0 | 0 | 0
CCCNC(=O)COC(=O)c1ccc(OCC(=O)Nc2ccccc2OC)c(OC)c1 | 0 | 0 | 0 | 0 | 0
Nc1cc(N2CCCCC2)c(Cl)cc1[N+](=O)[O-] | 79.5 | 52.8 | 0 | 0 | 0
Cc1onc(-c2ccccc2Cl)c1C(=O)NCc1ccccn1 | 0 | 0 | 0 | 0 | 0
S=c1[nH]nc(COc2ccccc2)n1C1CCCCC1 | 59.7 | 0 | 0 | 0 | 0
CCCCOC(=O)C(C#N)c1nc2ccccc2nc1N1CCOCC1 (stereo not drawn) | 52 | 0 | 0 | 0 | 0
Cc1ccc(-n2nnnc2-c2cnc(N3CCCC3)nc2C(F)(F)F)cc1 | 87.2 | 76.2 | 0 | 0 | 0
CCN(CC)CCCNC(=O)C1CCC(=O)N(c2ccc(OC)cc2)C1c1ccc(F)cc1 (stereo not drawn) | 0 | 0 | 0 | 0 | 0
COc1ccccc1NC(=O)C1C2CCCCC21 (stereo not drawn) | 0 | 0 | 0 | 3.6 | 0
Cc1cccc2[nH]c3c(N4CCC5(CC4)OCCO5)ncnc3c12 | 51 | 0 | 0 | 0 | 0
CCOC(=O)c1ccc(-n2cncn2)nc1 | 0 | 0 | 0 | 0 | 0
Cc1oc2c(c1C(=O)Nc1cccc3ccccc13)CCCC2 | 84.8 | 80.7 | 0 | 0 | 0
Cc1ccc(-c2noc(CCC(=O)NCc3ccc4c(c3)OCO4)n2)cc1 | 0 | 0 | 0 | 0 | 0
N#Cc1nc(-c2cccc3ccccc23)oc1NCCN1CCOCC1 | 0 | 0 | 0 | 0 | 0
Cc1cc(C)nc(Sc2ncnc3c2oc2ccccc23)n1 | 58.2 | 0 | 0 | 0 | 0
SMILES | CYP2C19 inh | CYP2C9 inh | CYP2C19 activ | CYP2C9 act | PTK2B oligo ant
CC1(C)CC(=O)C(Sc2ccccc2[N+](=O)[O-])=C(O)C1 | - | - | - | - | 0
O=C(NCc1ccccc1)N1CCN(c2ccc(Cl)c(Cl)c2)CC1 | 0 | 0 | 0 | 0 | 0
CCOC(=O)/C(C(N)=NC(C)C)=C(\O)c1ccccc1 | - | - | - | - | 0
CCOC(=O)C1CCCN(C(=O)c2cc(Nc3ccc(OC)cc3)nc3ccccc23)C1 (stereo not drawn) | 0 | 76.8 | 0 | 0 | 0
O=C(Cn1nnc(-c2ccncc2)n1)NCCc1ccccc1 | 73 | 72 | 0 | 0 | 0
CC(C)C(OC(=O)c1cc2occc2n1C)C(=O)NCc1ccc2c(c1)OCO2 (stereo not drawn) | 73.7 | 85.3 | 0 | 0 | 0
O=C(N1CCOCC1)C(F)(F)C(F)(F)C(F)(F)C(F)(F)C(=O)N1CCOCC1 | 0 | 0 | 0 | 0 | 0
Cc1onc(-c2ccccc2Cl)c1C(=O)NCCN1Cc2ccccc2C1=O | 75.1 | 59.1 | 0 | 0 | 0
CCOC(=O)N1CCN(c2c(NCc3ccc(Cl)cc3)c(=O)c2=O)CC1 | 0 | 64 | 0 | 0 | -
Cc1cc(NC(=O)COC(=O)C2CCN(S(=O)(=O)c3c(Cl)cccc3Cl)CC2)no1 | 0 | 0 | 0 | 0 | 0
